Measurements taken from PubChem BioAssay (Tox21).
Results filed as inconclusive are left out. The source made the active and inactive calls. Unless noted, calls follow the shape of the dose curve; as a rule, active = well fitted curve in the direction sought with a large enough effect in the repeat runs; inconclusive = weak or mixed curves; inactive = no such curve, though single readings can be large; an effect the other way counts as inactive or inconclusive.

Legend:
[1] = qHTS assay to identify aromatase inhibitors - cell viability counter screen (AID 743084);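 also: cells stimulated with testosterone during compound exposure; nearly all actives have a fitted effect of over 55% in size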
[2] = qHTS assay to identify small molecule that activate the aryl hydrocarbon receptor (AhR) signaling pathway - cell viability counter screen (AID 743086);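 also: HepG2 liver cells carrying the AhR DRE luciferase reporter; series mostly up to about 70 µM; nearly all actives have a fitted effect of over 45% in size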
Outline: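 Cytotoxicity counter screen: CellTiter-Fluor signal (30 min, 37 C) in 4000 HepG2 cells/well carrying the DRE-luciferase reporter, following 24 h compound exposure at 37 C.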

[3] = biological target: Peroxisome proliferator-activated receptor gamma (Homo sapiens) (UniProt P37231); assay: qHTS assay to identify small molecule agonists of the peroxisome proliferator-activated receptor gamma (PPARg) signaling pathway (AID 743094; active = well fitted activation curve with a large enough effect in the signal ratio in the repeat runs, not every such curve was filed as active; the % refers to the signal ratio)
Peroxisome proliferator-activated receptor gamma (Homo sapiens), sequence (P37231 whole entry, looked up): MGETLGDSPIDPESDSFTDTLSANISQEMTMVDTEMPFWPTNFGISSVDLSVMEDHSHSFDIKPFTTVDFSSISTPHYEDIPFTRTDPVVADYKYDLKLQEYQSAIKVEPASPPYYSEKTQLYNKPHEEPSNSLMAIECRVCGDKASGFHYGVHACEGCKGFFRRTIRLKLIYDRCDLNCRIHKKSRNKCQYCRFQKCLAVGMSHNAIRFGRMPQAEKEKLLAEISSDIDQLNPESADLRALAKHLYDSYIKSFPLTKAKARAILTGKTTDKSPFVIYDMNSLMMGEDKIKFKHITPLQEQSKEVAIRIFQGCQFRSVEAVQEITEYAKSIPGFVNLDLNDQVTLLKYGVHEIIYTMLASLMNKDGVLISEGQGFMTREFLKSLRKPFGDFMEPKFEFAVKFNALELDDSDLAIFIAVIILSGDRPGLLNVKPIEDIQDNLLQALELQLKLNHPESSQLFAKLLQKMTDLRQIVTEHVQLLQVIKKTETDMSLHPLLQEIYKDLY
Outline: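 Stably transfected HEK293H cells (GeneBLAzer PPARg UAS-bla) were incubated with test substances for 17 h at 37C after a 5 h pre-incubation; beta-lactamase activity was then detected by FRET substrate fluorescence.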

[4] = qHTS assay to identify small molecule antagonists of the peroxisome proliferator-activated receptor gamma (PPARg) signaling pathway - cell viability counter screen (AID 743194); conditions: Potency: co-treated with 50 nM rosiglitazone; also: nearly all actives have a fitted effect of over 55% in size
Outline: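 Viability was measured as CellTiter-Glo luminescence in GeneBLAzer PPARg UAS-bla HEK293H cells. These cells had been exposed 17 h at 37 C to compounds together with rosiglitazone at 50 nM final, with the beta-lactamase readout taken in the same wells.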

[5] = qHTS assay for small molecule agonists of the antioxidant response element (ARE) signaling pathway (AID 743202; active = well fitted activation curve with a large enough effect in the signal ratio in the repeat runs, not every such curve was filed as active; the % refers to the signal ratio)
Outline: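 An ARE-responsive beta-lactamase gene stably integrated in HepG2 cells serves as reporter. After 5 h plating and 16 h compound incubation at 37 C, fluorescence of the B/G FRET substrate was measured.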

[6] = qHTS assay for small molecule agonists of the antioxidant response element (ARE) signaling pathway - cell viability counter screen (AID 743203; calls by dose curve; also: nearly all actives have a fitted effect of over 55% in size)
Outline: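 Cells (ARE-bla HepG2, 2,000/well) receive DMSO-dissolved compounds after a 5 hrs rest. Plates incubate 16 hrs at 37C/5% CO2. CellTiter-Glo luminescence is then recorded after 30 min at room temperature.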

[7] = qHTS assay for small molecule activators of the heat shock response signaling pathway - cell viability counter screen (AID 743209); also: nearly all actives have a fitted effect of over 50% in size
Outline: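 Quantitative HTS format, Tox21 10K library. HeLa cells carrying an HSE-driven beta-lactamase reporter were treated 5 h at 37 C, then assessed for viability by CellTiter-Glo luminescence.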

[8] = qHTS assay for small molecule activators of the heat shock response signaling pathway (AID 743210; active = well fitted activation curve with a large enough effect in the signal ratio in the repeat runs, with a control signal flat, not every such curve was filed as active; the % refers to the signal ratio;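 also: HeLa cells with beta-lactamase reporter driven by heat shock elements; series mostly up to about 63 µM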)
Outline: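 In HSE-bla HeLa cells, 5 h compound incubation (37 C) precedes addition of LiveBLAzer B/G substrate; after 2.5 h at room temperature, fluorescence intensity indicates reporter induction.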

[9] = qHTS assay to identify small molecule agonists of the peroxisome proliferator-activated receptor delta (PPARd) signaling pathway - cell viability counter screen (AID 743211); also: nearly all actives have a fitted effect of over 55% in size
Outline: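 Following 5 h plating at 37 C and 5% CO2, PPARd UAS-bla HEK293H cells took up test compounds for 17 h. Viability was quantified by luminescence 30 min after CellTiter-Glo addition at room temperature.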

[10] = biological target: Peroxisome proliferator-activated receptor delta (Homo sapiens) (UniProt Q03181); assay: qHTS assay to identify small molecule agonists of the peroxisome proliferator-activated receptor delta (PPARd) signaling pathway (AID 743212; calls by dose curve)
Peroxisome proliferator-activated receptor delta (Homo sapiens), sequence (Q03181 whole entry, looked up): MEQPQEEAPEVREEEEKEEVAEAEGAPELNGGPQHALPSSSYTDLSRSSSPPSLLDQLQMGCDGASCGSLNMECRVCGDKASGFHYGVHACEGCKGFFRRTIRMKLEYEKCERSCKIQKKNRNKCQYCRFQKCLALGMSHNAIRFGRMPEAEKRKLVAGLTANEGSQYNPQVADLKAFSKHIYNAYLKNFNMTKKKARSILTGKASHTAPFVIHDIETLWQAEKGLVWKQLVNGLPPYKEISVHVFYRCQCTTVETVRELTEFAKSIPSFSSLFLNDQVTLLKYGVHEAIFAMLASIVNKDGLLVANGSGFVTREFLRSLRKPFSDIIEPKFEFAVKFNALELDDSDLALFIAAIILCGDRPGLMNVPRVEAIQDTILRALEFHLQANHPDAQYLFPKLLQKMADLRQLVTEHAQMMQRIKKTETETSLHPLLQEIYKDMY
Outline: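 HEK293H UAS-bla reporter cells, human PPARd system; compounds delivered in DMSO after 5 h plating, then at 37 C. Beta-lactamase FRET read, 2 h RT substrate step.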

[11] = qHTS assay to identify small molecule antagonists of the peroxisome proliferator-activated receptor delta (PPARd) signaling pathway - cell viability counter screen (AID 743213); also: nearly all actives have a fitted effect of over 50% in size
Outline: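 Viability counter-screen, qHTS format: PPARd-bla HEK293H, L165041 300 nM final, 17 h compound exposure at 37 C, CellTiter-Glo luminescence after 30 min RT.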

[12] = biological target: Peroxisome proliferator-activated receptor delta (Homo sapiens) (UniProt Q03181); assay: qHTS assay to identify small molecule antagonists of the peroxisome proliferator-activated receptor delta (PPARd) signaling pathway (AID 743215; active = well fitted inhibition curve with a large enough effect in the signal ratio in the repeat runs, not every such curve was filed as active; the % refers to the signal ratio;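 also: cells stimulated with agonist L165041 at 300 nM final during compound exposure; series mostly up to about 62 µM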)
Outline: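 Antagonist-mode beta-lactamase reporter screen: HEK293H cells with UAS-bla under PPARd control, stimulated by 300 nM L165041 (final) alongside test compound for 17 h at 37 C, then FRET fluorescence after 2 h substrate incubation.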

[13] = qHTS assay to identify small molecule agonists of the farnesoid-X-receptor (FXR) signaling pathway - cell viability counter screen (AID 743218); also: nearly all actives have a fitted effect of over 45% in size
Outline: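 In GeneBLAzer FXR-UAS-bla HEK 293T cells, compounds act for 16 h at 37 C. Cell viability is then scored in the reporter wells by CellTiter-Glo, 30 min at RT, luminescence.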

[14] = qHTS assay to identify small molecule antagonists of the farnesoid-X-receptor (FXR) signaling pathway - cell viability counter screen (AID 743221; active = well fitted cell-killing curve with a large enough effect in the repeat runs, not every such curve was filed as active; also: nearly all actives have a fitted effect of over 50% in size)
Outline: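 Compound effects on cell number were measured as CellTiter-Glo luminescence in HEK 293T cells expressing FXR-UAS-bla, after 16 h at 37 C with 50 uM CDCA (final).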

[15] = biological target: Vitamin D3 receptor (Homo sapiens) (UniProt P11473); assay: qHTS assay to identify small molecule agonists of the vitamin D receptor (VDR) signaling pathway (AID 743222; calls by dose curve)
Vitamin D3 receptor (Homo sapiens), sequence (P11473 whole entry, looked up): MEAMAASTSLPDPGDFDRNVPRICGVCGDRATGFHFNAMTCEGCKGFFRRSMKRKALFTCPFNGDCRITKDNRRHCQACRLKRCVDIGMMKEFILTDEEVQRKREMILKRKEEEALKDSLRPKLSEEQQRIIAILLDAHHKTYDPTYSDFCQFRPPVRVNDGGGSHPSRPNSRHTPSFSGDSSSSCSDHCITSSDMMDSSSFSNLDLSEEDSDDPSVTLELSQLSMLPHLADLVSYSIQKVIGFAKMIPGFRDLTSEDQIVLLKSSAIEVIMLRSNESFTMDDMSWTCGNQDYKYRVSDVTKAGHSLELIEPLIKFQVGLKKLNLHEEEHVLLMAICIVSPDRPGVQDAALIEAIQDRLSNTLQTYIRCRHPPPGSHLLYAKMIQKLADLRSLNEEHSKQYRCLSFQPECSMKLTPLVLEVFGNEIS
Outline: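 Agonist activity measured in VDR-bla reporter cells. Exposure 16 h, 37C, 5% CO2; detection by B/G FRET substrate, 2 h RT.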

[16] = biological target: Bile acid receptor (Homo sapiens) (UniProt Q96RI1); assay: qHTS assay to identify small molecule antagonists of the farnesoid-X-receptor (FXR) signaling pathway (AID 743217; active = well fitted inhibition curve with a large enough effect in the signal ratio in the repeat runs, not every such curve was filed as active; the % refers to the signal ratio)
Bile acid receptor (Homo sapiens), sequence (Q96RI1 whole entry, looked up): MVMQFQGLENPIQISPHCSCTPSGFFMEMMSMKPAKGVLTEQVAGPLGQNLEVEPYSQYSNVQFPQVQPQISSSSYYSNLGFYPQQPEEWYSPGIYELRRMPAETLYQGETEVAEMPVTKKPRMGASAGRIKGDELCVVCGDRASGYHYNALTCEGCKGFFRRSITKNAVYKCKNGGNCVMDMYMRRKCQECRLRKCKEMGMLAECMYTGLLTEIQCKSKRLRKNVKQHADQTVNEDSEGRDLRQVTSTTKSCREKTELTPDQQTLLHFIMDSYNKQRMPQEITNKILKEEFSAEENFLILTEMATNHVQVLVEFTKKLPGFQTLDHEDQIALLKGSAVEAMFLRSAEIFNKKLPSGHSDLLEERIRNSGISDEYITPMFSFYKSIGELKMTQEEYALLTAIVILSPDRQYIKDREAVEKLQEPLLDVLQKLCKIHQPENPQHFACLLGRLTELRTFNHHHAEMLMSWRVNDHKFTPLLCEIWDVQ
Outline: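 Beta-lactamase reporter under UAS control in HEK 293T cells; compound exposure 16 h at 37 °C in the presence of chenodeoxycholic acid (50 uM final); signal from B/G FRET substrate after 2 h at room temperature.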

[17] = biological target: Bile acid receptor (Homo sapiens) (UniProt Q96RI1); assay: qHTS assay to identify small molecule agonists of the farnesoid-X-receptor (FXR) signaling pathway (AID 743220; active = well fitted activation curve with a large enough effect in the signal ratio in the repeat runs, not every such curve was filed as active; the % refers to the signal ratio)
Outline: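 Beta-lactamase reporter under UAS control in GeneBLAzer FXR HEK 293T cells (5000/well) measured with LiveBLAzer FRET substrate after 2 h at room temperature. Compound exposure lasted 16 h at 37C.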

Measured: Potency

C=C(Cl)Cl
not listed: [15] | [16] | [17]
inactive: all other assays above

NP(N)(=O)NC(=O)c1ccc(F)cc1
not listed: [8] | [16] | [17]
inactive: all other assays above

C[C@@H]1C[C@@H]([C@H](O)CC2CC(=O)NC(=O)C2)C(=O)[C@@H](C)C1
not listed: [1] | [2] | [5] | [6] | [10] | [12] | [15]
inactive: all other assays above

COc1ccc(C(=O)c2c(C)n(CCN3CCOCC3)c3ccccc23)cc1
not listed: [6] | [13] | [15] | [16]
inactive: all other assays above

CCOC(=O)c1cn2nc(OP(=S)(OCC)OCC)cc2nc1C
not listed: [3] | [5] | [6] | [8] | [15] | [16]
inactive: all other assays above
